These results are taken from PubChem BioAssay (NCATS).

Assay [1] can be described thus: Confirmation and Secondary Assay for Modulators of Hemoglobin Beta Chain Splicing at IVS2 705 locus (AID 930).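 Note: HeLa cells stably expressing the EGFP-705 splicing reporter; GFP fluorescence per well restored by corrected splicing of the IVS2-705 intron in EGFP; series mostly up to about 46 µM; % of control where 0% means no effect.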 The procedure, abridged:
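HeLa IVS2-705 EGFP reporter cells, 500/well, compound 2 d at 37C; correct splicing yields fluorescent EGFP. Control: 500 nM antisense PNA. Read-out: total peak GFP intensity.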

In assay [2] the target is N-terminal Xaa-Pro-Lys N-methyltransferase 1 (Homo sapiens) (UniProt Q9BV86). Briefly: Confirmatory qHTS for Inhibitors of N-terminal methyltransferase 1 (NTMT1): MTaseGlo Assay (AID 1645874). Note: potency is the fitted concentration of half-maximal effect; nearly all actives have a fitted effect of over 65% in size. The note with it: NTMT1 enzyme, MTase-Glo SAH luminescence. The procedure, abridged: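 SPKRIA peptide at 1 uM was methylated by 125 nM NTMT1 using 100 uM SAM over 30 min at room temperature, following a 15 min compound preincubation. Product SAH was detected luminescently.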
Sequence of N-terminal Xaa-Pro-Lys N-methyltransferase 1 (Homo sapiens) (Q9BV86 whole entry, looked up): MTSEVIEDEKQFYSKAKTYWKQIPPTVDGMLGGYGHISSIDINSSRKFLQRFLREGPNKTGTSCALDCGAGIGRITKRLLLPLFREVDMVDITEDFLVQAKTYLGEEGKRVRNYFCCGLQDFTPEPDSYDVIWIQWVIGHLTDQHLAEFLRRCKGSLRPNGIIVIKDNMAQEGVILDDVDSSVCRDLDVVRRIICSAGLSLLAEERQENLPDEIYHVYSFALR
Background: In qHTS, concentration-response curves come from the screen itself.

In assay [3] the target is Calcium and integrin-binding protein 1 (Homo sapiens) (UniProt Q99828). The experiment in a line: Confirmatory qHTS for Identification of Calcium Integrin Binding Protein 1 (CIB1) Competitor (AID 1508617). Note: potency is the fitted concentration of half-maximal effect; nearly all actives have a fitted effect of over 65% in size. The settings on record: CIB1 binding competition assay, biochemical qHTS. Summed up: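 Fluorescence polarization competition: CIB1-GST (1 uM final) in 5 mM HEPES pH 7.4, 125 mM NaCl, 5 mM CaCl2, 0.01% Tween20 preincubated 15 min RT with compound (up to 114 uM), then FITC-alphaIIb peptide (100 nM) added, 15 min RT.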
Sequence of Calcium and integrin-binding protein 1 (Homo sapiens) (Q99828 whole entry, looked up): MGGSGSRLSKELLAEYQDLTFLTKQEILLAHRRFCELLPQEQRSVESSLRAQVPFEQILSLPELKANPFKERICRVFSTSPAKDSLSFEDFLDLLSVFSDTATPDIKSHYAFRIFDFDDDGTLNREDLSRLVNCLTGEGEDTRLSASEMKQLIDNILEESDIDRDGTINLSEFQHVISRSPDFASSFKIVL

Assay [4] deals with Nuclear receptor subfamily 1 group I member 3 (Homo sapiens) (UniProt Q14994). The experiment in a line: Primary qHTS for antagonist of constitutive androstane receptor (CAR) against the NCATS DSHEA and TCM libraries (AID 1794836). Note: potency is the fitted concentration of half-maximal effect. The procedure, abridged: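 Antagonist mode: CAR reporter luminescence (ONE-Glo) in HepG2-CYP2B6-hCAR cells stimulated with 48 uM CITCO (final) over 24 h at 37 C, compounds titrated; viability read first by CellTiter-Fluor fluorescence.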
Sequence of Nuclear receptor subfamily 1 group I member 3 (Homo sapiens) (Q14994 whole entry, looked up): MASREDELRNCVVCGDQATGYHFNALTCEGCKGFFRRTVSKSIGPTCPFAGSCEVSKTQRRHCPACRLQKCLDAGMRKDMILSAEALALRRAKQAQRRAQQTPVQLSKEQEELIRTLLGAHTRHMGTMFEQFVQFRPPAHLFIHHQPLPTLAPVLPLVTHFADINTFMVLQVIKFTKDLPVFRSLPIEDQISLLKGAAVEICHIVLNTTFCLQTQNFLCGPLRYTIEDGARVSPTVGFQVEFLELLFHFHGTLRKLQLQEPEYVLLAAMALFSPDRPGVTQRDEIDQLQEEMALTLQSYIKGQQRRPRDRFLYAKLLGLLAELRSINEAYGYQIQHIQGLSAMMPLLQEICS

Assay [5] can be described thus: Viability counterscreen for agonist of constitutive androstane receptor (CAR) against the NCATS DSHEA and TCM libraries (AID 1794838). Note: 0% is about no effect. Summed up:
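Multiplexed counterscreen: after 24 h compound exposure with 0.75 uM PK11195, HepG2-CYP2B6-hCAR viability was quantified fluorimetrically (CellTiter-Fluor, 405/540 nm) prior to the ONE-Glo luciferase read.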
On the technique in general: Counterscreens check selectivity or assay interference.

The target in assay [6] is Nuclear receptor subfamily 1 group I member 3 (Homo sapiens) (UniProt Q14994). Briefly: Primary qHTS for agonist of constitutive androstane receptor (CAR) against the NCATS DSHEA and TCM libraries (AID 1794839).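 Note: HepG2 cells expressing human CAR with a CYP2B6 reporter plus PK11195 antagonist; 0% is about no effect.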 Summed up:
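Concentration–response screen in HepG2-CYP2B6-hCAR cells under 0.75 µM PK11195; 24 h exposure; luminescent reporter signal with multiplexed fluorescent viability.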

Assay [7] can be described thus: HepG2 viability counterscreen (readout 2: ATP content) against the NCATS DSHEA and TCM libraries (AID 1794840).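 Note: HepG2 cells exposed to substances for about 24 h; 0% is about no effect.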 The procedure, abridged: (§1)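 After HepG2 cells attach for ~4 h, substances are added and incubated ~24 h at 37C, 5% CO2. GF-AFC fluorescence then CellTiter-Glo luminescence give protease and ATP readouts.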
Assay [8] is described as follows: HepG2 viability counterscreen (readout 1: protease activity) against the NCATS DSHEA and TCM libraries (AID 1794841).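 Note: cells exposed to compounds for about 24 h before the protease read; 0% is about no effect.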 Summed up:
as §1

Assay [9] deals with Cytochrome P450 3A4 (Homo sapiens) (UniProt P08684). Briefly: qHTS for inhibitors of CYP3A4 against the NCATS DSHEA and TCM libraries (AID 1919971).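 Note: % is set by controls: 0 for no effect and ±100 for the full control effect; inhibition lowers luminescence from luciferin made by CYP3A4.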 The procedure, abridged: (§2)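 Each CYP isoform and its pro-luciferin substrate, at isoform-specific final concentrations, were preincubated 15 min at RT with substances. NADPH regeneration solution (1x) started a 30-45 min reaction, and P450-Glo luminescence was read.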
Sequence of Cytochrome P450 3A4 (Homo sapiens) (P08684 whole entry, looked up, canonical isoform): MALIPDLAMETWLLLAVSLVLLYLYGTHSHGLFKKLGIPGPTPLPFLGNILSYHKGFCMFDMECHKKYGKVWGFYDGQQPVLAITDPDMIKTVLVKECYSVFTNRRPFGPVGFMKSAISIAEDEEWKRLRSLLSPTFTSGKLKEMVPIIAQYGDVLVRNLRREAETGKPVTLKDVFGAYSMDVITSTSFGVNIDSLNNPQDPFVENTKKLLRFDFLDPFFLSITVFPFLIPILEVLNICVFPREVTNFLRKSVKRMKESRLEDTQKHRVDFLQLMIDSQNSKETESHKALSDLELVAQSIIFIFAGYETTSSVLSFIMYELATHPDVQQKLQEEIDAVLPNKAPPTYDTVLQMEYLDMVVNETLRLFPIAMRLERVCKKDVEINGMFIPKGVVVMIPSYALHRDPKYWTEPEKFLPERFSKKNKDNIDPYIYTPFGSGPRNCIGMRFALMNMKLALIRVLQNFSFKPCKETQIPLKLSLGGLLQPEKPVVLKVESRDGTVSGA

For assay [10], the target named is Cytochrome P450 2D6 (Homo sapiens) (UniProt P10635). Briefly: qHTS for inhibitors of CYP2D6 against the NCATS DSHEA and TCM libraries (AID 1919972). Note: % is set by controls: 0 for no effect and ±100 for the full control effect. The procedure, abridged:
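CYP2D6 enzyme with pro-luciferin substrate in manufacturer buffer (typically 100 mM KPO4), preincubated 15 min RT with substances (most at 19.5 nM upward); NADPH regeneration system (1x) started 30–45 min RT reaction; P450-Glo luminescence read after 30 min; quinidine as intraplate control.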

The target in assay [11] is Cytochrome P450 2C9 (Homo sapiens) (UniProt P11712). The experiment in a line: qHTS for inhibitors of CYP2C9 against the NCATS DSHEA and TCM libraries (AID 1919973).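 Note: luminogenic pro-luciferin CYP2C9 substrate turned into luciferin with NADPH regeneration; series mostly up to about 34 µM; % is set by controls: 0 for no effect and ±100 for the full control effect.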 The procedure, abridged: as §2
Sequence of Cytochrome P450 2C9 (Homo sapiens) (P11712 whole entry, looked up): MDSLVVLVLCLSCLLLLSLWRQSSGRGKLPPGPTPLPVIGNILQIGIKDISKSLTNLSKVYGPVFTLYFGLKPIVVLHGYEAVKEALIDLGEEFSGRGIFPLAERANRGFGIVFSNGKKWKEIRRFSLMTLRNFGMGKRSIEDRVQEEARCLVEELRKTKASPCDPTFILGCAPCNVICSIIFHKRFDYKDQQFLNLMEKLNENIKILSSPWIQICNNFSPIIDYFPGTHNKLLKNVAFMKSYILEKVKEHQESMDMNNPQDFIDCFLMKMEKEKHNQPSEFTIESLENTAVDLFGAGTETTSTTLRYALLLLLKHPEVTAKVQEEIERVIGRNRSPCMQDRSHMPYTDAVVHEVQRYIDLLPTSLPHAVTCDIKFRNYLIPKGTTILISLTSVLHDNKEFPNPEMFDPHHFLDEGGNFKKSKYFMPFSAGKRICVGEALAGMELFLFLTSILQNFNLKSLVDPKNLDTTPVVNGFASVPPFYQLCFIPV
For assay [12], the target named is Cytochrome P450 2C19 (Homo sapiens) (UniProt P33261). The experiment in a line: qHTS for inhibitors of CYP2C19 against the NCATS DSHEA and TCM libraries (AID 1919974).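 Note: luminescence from luciferin released by CYP2C19 oxidation of a pro-luciferin substrate; potency is the fitted concentration of half-maximal effect.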 The note with it: CYP2C19 enzyme inhibition, luminescence qHTS. Summed up: as §2
Sequence of Cytochrome P450 2C19 (Homo sapiens) (P33261 whole entry, looked up): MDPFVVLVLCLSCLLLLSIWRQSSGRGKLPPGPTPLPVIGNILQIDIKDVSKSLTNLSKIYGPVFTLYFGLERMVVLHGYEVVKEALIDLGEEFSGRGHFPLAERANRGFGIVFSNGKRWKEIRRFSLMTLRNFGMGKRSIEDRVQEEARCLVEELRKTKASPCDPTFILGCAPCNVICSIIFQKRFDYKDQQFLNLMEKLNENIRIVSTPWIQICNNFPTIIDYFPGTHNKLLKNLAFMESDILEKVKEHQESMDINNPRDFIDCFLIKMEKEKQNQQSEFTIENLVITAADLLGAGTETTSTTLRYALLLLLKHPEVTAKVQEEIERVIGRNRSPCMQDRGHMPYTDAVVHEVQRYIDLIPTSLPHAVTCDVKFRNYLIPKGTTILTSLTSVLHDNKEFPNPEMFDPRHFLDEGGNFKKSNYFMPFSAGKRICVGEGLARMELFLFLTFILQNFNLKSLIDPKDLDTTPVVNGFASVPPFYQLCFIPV
Assay [13] is described as follows: KB-3-1 P-gp reporter qHTS against the NCATS DSHEA and TCM libraries (AID 1919975). Note: 0% is about no effect. Summed up:
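Cell viability qHTS: 500 KB-3-1 cells/well, substances in titration, ~72 h, 37C; luminescent CellTiter-Glo read.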

Assay [14] addresses Cytochrome P450 1A2 (Homo sapiens) (UniProt P05177). The experiment in a line: qHTS for inhibitors of CYPIA2 against the NCATS DSHEA and TCM libraries (AID 1919976). Note: potency is the fitted concentration of half-maximal effect. The procedure, abridged: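 Reaction started with 1x NADPH regeneration solution and run 30-45 min, room temperature, protected from light, after compounds sat 15 min with CYP1A2 and pro-luciferin substrate. P450-Glo detection gave luminescence; furafylline served as control.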

Assay [15] can be described thus: qHTS Counterscreen for compound interference against the NCATS DSHEA and TCM libraries (AID 1919978).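 Note: compounds preincubated with 1 µM D-luciferin or buffer before detection reagent; % of control where 0% means no effect.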 The settings on record: firefly luciferase detection reagent interference, luminescence. Summed up:
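Interference check: test samples were incubated with D-luciferin (final 1 uM) or buffer only for 15 min, room temperature, in a qHTS titration up to 39.8 uM, then developed with detection reagent and read by luminescence.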

The nature of assay [16]: Dual reporter qHTS for agonist of Pregnane X Receptor (hPXR) against the NCATS DSHEA and TCM libraries: Fluorescence readout (AID 1920058). Note: 0% is about no effect. Summed up: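 Viability readout (CellTiter-Fluor, 405/540 nm, 1 h) from agonist-mode PXR dual reporter in hPXR-Luc HepG2 cells. Substances ~24 h, 37 °C, 5% CO2; rifampicin reference, tetraoctyl ammonium bromide cytotoxic control.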
The nature of assay [17]: Counterscreen qHTS for small molecule stabilizers of the endoplasmic reticulum resident proteome: GLuc-NoTag assay (AID 1508627).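 Note: series mostly up to about 76 µM; 0% = thapsigargin alone and -100% = DMSO vehicle control.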 Summed up: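 Counterscreen line: SH-SY5Y-GLuc-NoTag cells, treated with compound 19 hr before a 4 hr, 100 nM thapsigargin calcium depletion. Secreted Gaussia luciferase in the medium was measured by luminescence after coelenterazine was added (0.07x final), with cells unlysed.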

Assay [18] in a line: Confirmatory qHTS for small molecule stabilizers of the endoplasmic reticulum resident proteome: Secreted ER Calcium Modulated Protein (SERCaMP) assay (AID 1508628). Note: series mostly up to about 76 µM; % is set by controls: 0 for no effect and ±100 for the full control effect; nearly all actives have a fitted effect of over 40% in size. The procedure, abridged: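 Reporter secretion upon ER calcium depletion (100 nM thapsigargin, 4 h, 37C) is measured as medium luminescence with coelenterazine, after 16 h compound pretreatment of SH-SY5Y-GLuc-SERCaMP cells; primary at three concentrations up to 38.3 uM, follow-up at 11 (up to 76.6 uM).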

Assay [19] can be described thus: Cell Viability qHTS for small molecule stabilizers of the endoplasmic reticulum resident proteome (AID 1508629).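 Note: human SH-SY5Y neuroblastoma cells carrying the GLuc-SERCaMP reporter; compound exposure about 46 h in total before the viability read; % is set by controls: 0 for no effect and ±100 for the full control effect.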 The settings on record: cell viability counter-screen, 100 nM thapsigargin for final 4 h.
A short description of assay [20]: VSVG counterscreen qHTS to identify inhibitors of SARS-CoV-2 cell entry (AID 1645847; calls by dose curve; note: potency is the fitted concentration of half-maximal effect; nearly all actives have a fitted effect of over 65% in size). The procedure, abridged: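 Entry of VSV-G pseudotyped particles into human ACE2-expressing HEK293 cells was measured by luciferase luminescence 48 h after infection, with compound added 1 h beforehand.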

Values without a mark were called inactive. Inconclusive results are not listed. Activity calls are given as the source filed them. Unless noted, calls come from the whole dose curve; as a rule, active = well fitted curve in the direction sought with a large enough effect; inconclusive = small, poorly fitted or top-dose-only effect, or another doubt; inactive = no such curve, though single readings can be large; an effect the other way counts as inactive or inconclusive.

Sequence of Cytochrome P450 1A2 (Homo sapiens) (P05177 whole entry, looked up): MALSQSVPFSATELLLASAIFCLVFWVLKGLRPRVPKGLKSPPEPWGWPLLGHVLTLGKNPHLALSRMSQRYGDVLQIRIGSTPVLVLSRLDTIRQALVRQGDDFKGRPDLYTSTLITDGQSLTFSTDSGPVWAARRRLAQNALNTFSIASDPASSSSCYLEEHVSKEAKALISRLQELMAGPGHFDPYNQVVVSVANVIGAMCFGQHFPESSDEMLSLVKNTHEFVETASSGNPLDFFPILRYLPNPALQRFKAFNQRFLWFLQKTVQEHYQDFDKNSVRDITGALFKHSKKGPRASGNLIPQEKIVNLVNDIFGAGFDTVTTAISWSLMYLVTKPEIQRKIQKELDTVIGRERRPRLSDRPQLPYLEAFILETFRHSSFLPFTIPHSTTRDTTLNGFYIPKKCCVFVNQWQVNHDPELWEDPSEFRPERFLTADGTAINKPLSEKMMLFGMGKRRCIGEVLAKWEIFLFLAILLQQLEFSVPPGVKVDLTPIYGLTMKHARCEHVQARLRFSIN
Sequence of Cytochrome P450 2D6 (Homo sapiens) (P10635 whole entry, looked up): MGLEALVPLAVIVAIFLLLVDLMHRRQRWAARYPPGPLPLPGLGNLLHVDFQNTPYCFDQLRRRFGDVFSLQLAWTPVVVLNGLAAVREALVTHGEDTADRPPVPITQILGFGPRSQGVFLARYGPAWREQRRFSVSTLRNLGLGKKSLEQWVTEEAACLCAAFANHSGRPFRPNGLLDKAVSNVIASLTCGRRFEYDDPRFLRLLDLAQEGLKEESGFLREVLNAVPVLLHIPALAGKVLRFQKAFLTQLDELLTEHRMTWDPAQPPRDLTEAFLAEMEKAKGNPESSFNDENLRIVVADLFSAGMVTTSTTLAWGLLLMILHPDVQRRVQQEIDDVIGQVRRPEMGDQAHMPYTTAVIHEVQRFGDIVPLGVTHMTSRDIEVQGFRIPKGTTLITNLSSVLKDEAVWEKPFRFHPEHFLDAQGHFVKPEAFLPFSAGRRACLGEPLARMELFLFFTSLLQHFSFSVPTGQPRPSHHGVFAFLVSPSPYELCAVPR

Regarding `CC1CCCC(=O)CCC/C=C/c2cc(O)cc(O)c2C(=O)O1` (stereo not given), the compound was called inactive in [1]. In assay [2], the Potency is 15.8 µM (active).
For the compound `C=C1[C@@H](C)[C@H]2[C@H](Cc3ccccc3)NC(=O)[C@]23OC(=O)/C=C/C(=O)CCC[C@@H](C)C/C=C/[C@H]3[C@@H]1O`, the Potency in assay [3] is 10 µM (active).
Consider `C=C(CO)C(=O)O[C@H]1CC(=C)[C@@H]2C[C@H](O)C(=C)[C@@H]2[C@H]2OC(=O)C(=C)[C@@H]21`, for which the Potency in assay [4] was 22.4 µM (active); in [12], 2.24 µM (active); in assay [14], 2.51 µM (active). The outcome in assay [5], in assay [6], in assay [7], in assay [8], in assay [9] and in assay [10] was inactive. The compound was called inactive in [11], in assay [13] and in [16]. Also, the max response in assay [15] was -4.75%.
With `C[C@H]1CCC/C=C/C2C[C@H](O)C[C@H]2[C@H](O)/C=C/C(=O)O1` (stereo not given in full), the Potency result in [17] and in assay [18] was “inactive” throughout. Also, the max response in assay [19] was 21.4%. For the same compound, in assay [20], the Potency was 0.857 µM (active).
